Only some compounds are listed: those with a hit (about 6.9% of all), similar ones and a draw of the others.
KB-3-1 tox: kills parental KB-3-1 adenocarcinoma cells | AID 1347075 | hit rate 1.4% among 400,000 | Potency, µM (top dose mostly 46.1 µM), most hits filed as cytotoxic | KB-3-1 viability, CellTiter-Glo ATP luminescence, 72 h; also: potency is read from the fitted curve at half-maximal effect; % is scaled to controls: 0 for no effect and ±100 for the full control effect; nearly all actives have a fitted effect of over 60% in size
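Parental KB-3-1 adenocarcinoma cells in phenol-red-free DMEM with 10% FBS were pin-treated with compounds at several concentrations, incubated 72 h at 37 °C, and viability read by CellTiter-Glo luminescence; concentration-effect curves were fitted after normalization.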
S-ASM inh: blocks human secretory acid sphingomyelinase; hit rate 0.006% among 340,000; P17405; placental ASM, HMU-PC fluorogenic substrate, 60 min; Potency, µM (doses to about 57.5 µM), for inactives: at the top dose activity change, negative = inhibition, hits mostly inhibitors; also: potency is read from the fitted curve at half-maximal effect
Target sequence (P17405 47-631 limits assumed): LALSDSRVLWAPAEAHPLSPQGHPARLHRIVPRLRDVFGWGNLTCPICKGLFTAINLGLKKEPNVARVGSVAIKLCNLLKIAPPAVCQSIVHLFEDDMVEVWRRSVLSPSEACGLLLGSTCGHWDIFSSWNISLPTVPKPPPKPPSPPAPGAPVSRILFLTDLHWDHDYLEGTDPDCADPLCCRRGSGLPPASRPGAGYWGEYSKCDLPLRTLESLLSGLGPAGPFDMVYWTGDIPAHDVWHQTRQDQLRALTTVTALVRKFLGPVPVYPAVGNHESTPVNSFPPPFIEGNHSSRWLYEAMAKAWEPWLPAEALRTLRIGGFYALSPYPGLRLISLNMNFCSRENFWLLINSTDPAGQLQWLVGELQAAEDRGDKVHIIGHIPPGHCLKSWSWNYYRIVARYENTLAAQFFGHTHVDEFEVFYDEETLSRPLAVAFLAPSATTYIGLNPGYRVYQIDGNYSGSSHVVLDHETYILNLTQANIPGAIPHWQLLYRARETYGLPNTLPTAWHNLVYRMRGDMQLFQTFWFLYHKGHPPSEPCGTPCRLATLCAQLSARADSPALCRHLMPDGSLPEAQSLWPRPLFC
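HMU-PC0 cleavage (9 uM final) by human placental ASM, 60 min at 37 °C following 10 min compound exposure at RT; stopped at pH 10, fluorescence Ex 386/Em 447 nm.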
Giardia killer: Giardia lamblia killing. Giardia lamblia trophozoite viability. hit rate 0.15% among 340,000. activity change, % at 7.66 µM, hits read low; in the data active = activity change below about -80%; inconclusive = between about -30% and that limit;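 also: parasites exposed to compound for two days anaerobically before the ATP read; % is scaled to controls: 0 for no effect and ±100 for the full control effect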
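Viability, read as ATP luminescence: trophozoites at 100 cells/well, compound added, 48 hrs anaerobic at 37 deg C, then 15-30 min room-temperature development before reading.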
SW480 rereplic: induces DNA re-replication in SW480 colon adenocarcinoma cells. AID 624297. SW480 DNA re-replication, Hoechst DNA content imaging, 48 h. hit rate 1.8% among 340,000. Potency, µM (series often up to 46.1 µM), without a hit: at the highest dose re-replication activation, actives largely listed as activators; also: potency is read from the fitted curve at half-maximal effect; % of control where 0% means no effect; nearly all actives have a fitted effect of over 55% in size
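Per well, 250 cells were exposed to pinned compound for 48 hr. Nuclear DNA was visualised with Hoechst (40 min, 37 C) and total object intensity recorded by fluorescence scanning.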
MCF10A rerep: induces DNA re-replication in MCF 10a normal breast cells. Potency, µM (top dose mostly 46.1 µM), for the others: at the highest dose activity, positive = re-replication, most hits filed as activators. AID 624296. MCF 10A DNA re-replication, Hoechst nuclear intensity, 48 h. hit rate 2.9% among 350,000; also: potency is read from the fitted curve at half-maximal effect; % of control where 0% means no effect; nearly all actives have a fitted effect of over 50% in size
KB-V1 MDR tox: KB-V1 MDR subline cytotoxicity. AID 1347076. KB-V1 MDR cells viability, CellTiter-Glo, 72 h. Potency, µM (titrated, usually from 46.1 µM), hits mostly cytotoxic. hit rate 3.4% among 400,000; also: potency is read from the fitted curve at half-maximal effect; % is scaled to controls: 0 for no effect and ±100 for the full control effect; nearly all actives have a fitted effect of over 60% in size
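KB-V1 cells (P-gp-expressing MDR subline of KB-3-1) in phenol-red-free DMEM with 10% FBS were exposed to library compounds over a concentration series for 72 h at 37 degrees C. Viability read by CellTiter-Glo luminescence; concentration-effect curves fitted after normalization.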
The depositor's hits bear a star; i = inactive; ? = inconclusive; . = not tested or not shown; ! = not confirmed by another sample; [ ] = remark or other dose. Unless noted, calls follow the shape of the dose curve; as a rule, active = well fitted curve in the direction sought with a large enough effect; inconclusive = small, poorly fitted or top-dose-only effect, or another doubt; inactive = no such curve, though single readings can be large; an effect the other way counts as inactive or inconclusive.

SMILES | KB-3-1 tox | S-ASM inh | Giardia killer | SW480 rereplic | MCF10A rerep | KB-V1 MDR tox
c1cnc2c(SCc3ccc(-c4nnco4)cc3)cccc2c1 | i | -2.0% | 0.5 | ? | 3.9% | 14.6µM*
Fc1ccc([C@@H]2CCNC[C@H]2COc2ccc3c(c2)OCO3)cc1 | ? | 7.2% | 2.4 | ? | ? | 23.1µM*!
CCCc1ccc(S(=O)(=O)NCCc2ccncc2)cc1 | i | 1.3% | 9.4 | -12.3% | -1.6% | i
O=c1cc(-c2ccccc2)nc(SCc2nc(-c3cccc(C(F)(F)F)c3)no2)[nH]1 | i | . | . | . | . | i
CC(NC(=O)c1ccc(F)cc1)c1nc2ccccc2n1Cc1ccccc1F (configuration not stated) | i | 2.7% | -3.4 | 26.2% | 0.6% | 2.06µM*
O=C(Nc1ccccc1)Nc1cccc(C(F)(F)F)c1 | i | -3.0% | -7.2 | -0.5% | -0.4% | i
Nc1nonc1-c1nc2ccccc2n1Cc1cccc(Cl)c1 | i | . | . | . | . | i
COc1ccc(N=c2nc(-c3ccccc3)n(-c3ccc(C)cc3)s2)cc1 | ? | . | 11.7 | . | . | i
CC(C)(C)CC(=O)N1CCN(Cc2ccc3c(c2)OCO3)CC1 | i | 3.7% | -2.4 | -6.4%[9.22 µM] | -9.6% | i
O=C(CC[C@H]1O[C@@H](n2ccc(=O)[nH]c2=O)[C@H](O)[C@@H]1O)N[C@H](Cc1ccccc1)C(=O)NCC1CCCCC1 | i | . | . | . | . | i
CCC(C)NC(=O)Cn1ncc2c([nH]c3ccc(C)cc32)c1=O (configuration not stated) | i | . | . | . | . | ?
O=C(Nc1ccccc1)NN(C(=O)CCl)c1ccccc1 | 23.1µM* | -2.2% | 10.9 | 5.8µM* | 8.2µM* | ?
Cc1ccc(CC(=O)Nc2c(C(=O)N3CCN(c4ccccc4)CC3)oc3ccccc23)cc1 | i | . | . | . | . | ?
CCOC(=O)c1c(Nc2cccc(C(=O)OC)c2)nnc(-c2ccccc2)c1-c1ccccc1 | i | . | . | . | . | 13µM*
COc1cc(SC)ccc1C(=O)NCc1ccc(C)cc1 | i | -2.2% | 9.2 | -2.4% | -10.1% | i
CCOC(=O)[C@]12CCCC=C1N(Cc1ccc(Cl)cc1Cl)C(=O)[C@H](CC(=O)NCc1cccc(C(F)(F)F)c1)C2 | ? | . | . | . | . | 16.4µM*
N#C/C(=C/c1cccs1)c1ccccn1 | i | 0.7% | -9.5 | -13.5% | 1.6% | i
COc1ccc(C2C3C=CCCC3(C)C(=O)N2Cc2ccccc2)cc1Cl (configuration not stated) | . | . | -7.1 | . | . | .
CN(C(=O)c1cccnc1)c1nc(-c2ccccc2)cs1 | i | 5.2% | 5.6 | -2.0% | 0.5% | 20.6µM*
Cc1noc(C)c1COc1cccc(C(=O)Nc2ccccc2N2CCOCC2)c1 | i | -0.2% | -14.4 | -0.1% | 10.7% | ?
OCCSc1nc(-c2ccccc2)nc2ccc(F)cc12 | i | -2.8% | ? | -24.2% | -4.4% | i
O=C(Cc1ccccc1)Nc1c(C(=O)N2CCN(c3ccc(F)cc3)CC2)oc2ccccc12 | i | . | . | . | . | 11.6µM*
CCCc1c(-c2cccc(F)c2)ncn1Cc1ccccc1OC | i | . | . | . | . | ?
Cc1ccc(NC(=O)CSc2nc3ccccc3nc2N2CCOCC2)cc1 | i | -3.8% | -7.3 | ? | 10.9% | 18.4µM*!
O=C1OCCN1C(=O)[C@H]1[C@H](c2ccc([N+](=O)[O-])cc2)C(c2cccc(Cl)c2)=NN1c1ccc(Br)cc1 | i | 4.8% | -12.3 | -6.7% | -3.2% | i
SMILES | KB-3-1 tox | S-ASM inh | Giardia killer | SW480 rereplic | MCF10A rerep | KB-V1 MDR tox
COc1cc(OC)cc(-c2cc3ccc(OC)cc3cn2)c1 | i | -3.2% | ? | 14.6µM* | 62.5% | ?
C=CCn1c(CNC(=O)c2ccccc2F)nnc1SCC(=O)N1CCOCC1 | i | 0.1% | 8.9 | -6.6% | 9.5% | i
O=C(Nc1ccc(C(=O)N2CCCC2)cc1)c1ccc(F)cc1Cl | i | 1.2% | -5.1 | -2.3% | 1.8% | i
COCCCNC(=O)/C=C1\Sc2ccccc2N(Cc2ccccc2F)C1=O | i | 24.4% | 0.0 | 18.4µM* | ? | i
CCCc1cc(NCCCN2CCOCC2)n2c(nc3ccccc32)c1C#N | i | i | -18.9 | 1.8%[9.22 µM] | 20.6µM* | i
O=[N+]([O-])c1cccc2nc3ccccc3c(NCCCn3ccnc3[N+](=O)[O-])c12 | i | -1.9% | -95.2* | ? | ? | 0.731µM*
CC[C@@H]1C(c2ccccc2)=NN(c2ccc(Br)cc2)[C@H]1C(=O)N1CCOC1=O | i | 430.8% | ? | 12.3% | 9.2µM* | i
O=c1c(-c2nnc(SCc3ccc(Cl)cc3Cl)o2)cccn1Cc1ccccc1 | ? | i | -1.5 | -0.1% | 6.7% | 2.91µM*
COc1ccc(S(=O)(=O)Nc2ccc3oc4c(c3c2)C(=O)CC(C)(C)C4)cc1 | ? | . | . | . | . | 18.4µM*
O=c1[nH]cnc2c1ccn2C1OC(CO)C(O)C1O (configuration not stated) | 14.6µM* | 1.7% | 12.1 | -1.0% | 2.06µM* | 16.4µM*
O=C(C1=C[C@@H](c2ccccc2)C[C@@H](OCc2ccc(CO)cc2)O1)N1CCN(Cc2ccc3c(c2)OCO3)CC1 | 10.3µM* | 0.7% | 0.2 | ? | ? | ?
COc1ccc(/C=N/Nc2nc(C(=O)O)cs2)cc1 | i | 0.5% | -11.2 | -9.3% | -12.9% | i
Cc1cccc2cc(C#N)c(SCC(=O)N3CC(=O)Nc4ccccc43)nc12 | 0.82µM* | -5.1% | -2.5 | 7.31µM* | 0.651µM* | ?
CSc1nc(=O)[nH]c2nc[nH]c12 | i | . | -16.5 | . | . | i
Cc1ccc2oc(=O)c3cnn(CC(=O)N4CCN(c5cc(Cl)ccc5C)CC4)c3c2c1 | i | . | . | . | . | i
COc1cc(OC)c2c(-c3cccc(-c4ccc(C(F)(F)F)cc4)c3)cc(=O)oc2c1 | i | -19.3% | 1.1 | -32.0% | ? | i
COC(=O)c1c(-c2ccc(Cl)cc2)noc1N1CCN(c2ccc(OC)cc2)CC1 | i | . | . | . | . | i
O=c1c2ccccc2oc2cc(NCCCn3ccnc3)ccc12 | i | i | -6.5 | ? | 20.6µM* | i
CC(=O)NCCc1csc(-c2ccccc2)n1 | i | -0.8% | -8.3 | ? | 6.51µM* | i
Cc1ccccc1Nc1nnc(SCC(=O)Nc2ccccc2[N+](=O)[O-])s1 | i | -6.5% | -3.9 | -5.2% | -4.4% | i
